Out of some 52,000 compounds screened, about 4,300 (8.3%) were called active. Cut-off read from the data, not from the text of the source: active = survival mostly below about 52% (no sharp cut-off); inactive = mostly above about 56%. Shown is part of a subset that was picked to be rich in actives.

The test relates to DeltatarO mutant. The experiment in a line: S. aureus survival, RN4220 and DeltatarO strains – OD600, teichoic acid synthesis inhibitors, primary screen (AID 463173). As to conditions: S. aureus RN4220 wild type/DeltatarO growth, OD600, 18 h, hits give low values, screened at 18.75 µg/mL (by protocol).
On to `CCCCCSc1nnc2c(n1)OC(CC)Nc1ccc(Br)cc1-2` (stereo unspecified), for which the survival was 63% (inactive).
The result for `CC1CCN(S(=O)(=O)c2ccc3c(c2)oc(=O)n3CC(=O)N2CCCCC2)CC1` reads 66% (inactive); that for `O=C(COc1ccccc1-c1nc(-c2ccccc2)no1)Nc1cccc([N+](=O)[O-])c1`, 34% (active); that for `COc1ccc(-c2nc(SCC(=O)NC3CCCC3)c(-c3ccc(C)cc3)[nH]2)cc1OC`, 57% (inactive).
As for `CC(=O)N1c2ccccc2C(=O)C1N1CCN(c2cccc(C)c2C)CC1` (stereo unspecified), the survival is 80% (inactive).
Consider `CSc1ccc(CNC(=O)c2cc3cc(S(=O)(=O)N4CCCCC4)ccc3n2C)cc1`, for which the survival was 95% (inactive).
As to `Cc1ccc(Cl)cc1Nc1nn2c(=O)c3ccc(C(=O)NC(C)c4ccccc4)cc3nc2s1` (stereo unspecified), the survival is 105% (inactive).
Take `COc1ccc(C(=O)Nc2ccc(N3CCOCC3)c(C(F)(F)F)c2)cc1OC`: the survival is 91% (inactive).
The result for `Cn1c(C(=O)N2CCCC(C(=O)N3CCN(c4ccccc4)CC3)C2)cc2sccc21` (stereo unspecified) reads 89% (inactive); that for `CCCCN(C)CCNC(=O)c1cc(-c2ccc(Cl)s2)nc2ccccc12`, 62% (inactive); that for `CCOc1ccc(NC(=O)CCCc2nnc3n(C)c(=O)c4sccc4n23)cc1`, 78% (inactive).
With `COc1ccc(Nc2cc(C(=O)NCc3cccs3)c3ccccc3n2)cc1`, the survival is 131% (inactive).
As for `COc1ccc(CN2CCN(c3ncnc4sc5c(c34)CC(C)CC5)CC2)cc1F` (stereo unspecified), the survival was 83% (inactive).
In the case of `O=C(CSc1nc(-c2ccccc2F)nc2cc(=O)[nH]n12)Nc1cccc(C(F)(F)F)c1`, the survival is 69% (inactive).
For `CCOC(=O)c1ccccc1NC(=O)c1sc2nc3n(c(=O)c2c1C)CCCCC3`, the survival was 37% (active).
Take `COc1ccc(NS(=O)(=O)c2ccc3[nH]c4c(c3c2)CCCCC4)cc1`: the survival was 117% (inactive).
In the case of `Cc1ccc(-n2c(CCC(=O)O)ccc2-c2cccs2)cc1C`, the survival is 46% (inactive).
The result for `COc1ccc(N2CCN(C(=O)C3CCN(S(=O)(=O)c4cn(C)cn4)CC3)CC2)cc1` reads 69% (inactive); that for `CCCc1cc(N2CCN(c3ccccc3F)CC2)n2cnnc2n1`, 75% (inactive).
Consider `CCOc1ccccc1N(CC)C(=O)Nc1cn(C)c(=O)c2ccccc12`, for which the survival is 94% (inactive).
For `COc1ccc(Cl)c2sc(NC(=O)c3ccc(S(=O)(=O)N4CCOCC4)cc3)nc12`, the survival was 69% (inactive).
The result for `Cn1c(=O)c2c(nc(SCC(=O)Nc3ccc(F)cc3)n2Cc2ccccc2)n(C)c1=O` reads 89% (inactive); that for `CCOC(=O)C1CCCN(c2c(C(=O)c3ccccc3)cnc3ccc(F)cc23)C1` (stereo unspecified), 35% (active); that for `Cc1cc(OCC(=O)Nc2ccc(C(=O)OC3CCCCC3)cc2)cc(C)c1Cl`, 50% (inactive).
Turning to `Cc1oc(-c2ccc(Cl)cc2)nc1CN1CCCC(C(=O)NCc2ccccc2)C1` (stereo unspecified), the survival is 93% (inactive).
`Cc1ccc(C)c(N2CCN(C(=O)c3cc(C)nc4c3c(C)nn4-c3cccc(F)c3)CC2)c1`: the survival is 8% (active).
`COC(=O)c1c(NC(=O)c2cc(=O)c3c(C)cc(C)cc3o2)sc2c1CCCC2`: the survival was 61% (inactive).
The result for `COc1cccc(OCc2nc3ccccc3n2CCOc2ccccc2C)c1` reads 38% (active); that for `Cc1ccc(Cn2c(=O)n(-c3ccc(C)cc3)c(=O)c3c2c2cc(C)ccc2n3C)cc1`, 52% (active).
For `Cc1ccc(C(=O)Nc2nnc(S(=O)(=O)N3CCN(c4ccc(F)cc4)CC3)s2)cc1` the value was 56% (inactive).
On to `CC1CCN(S(=O)(=O)c2cn(CC(=O)Nc3ccc(F)c(Cl)c3)c(=O)c3ccccc23)CC1`, for which the survival was 73% (inactive).
On to `N#C/C(=C/c1ccc(Cl)cc1Cl)c1nc2ccccc2c(=O)[nH]1`, for which the survival is 70% (inactive).
The result for `Cc1nc2ccccc2n1CCc1nc2c3ccccc3nc(SCC(=O)Nc3ccc(Br)cc3F)n2n1` reads 98% (inactive); that for `O=C1C2C3c4ccccc4C(c4ccccc43)C2C(=O)N1Cc1ccccn1` (stereo unspecified), 83% (inactive); that for `CCc1ccc(OCC(=O)Nc2cc(-c3nc4cc(C)ccc4o3)ccc2C)cc1`, 65% (inactive).
In the case of `CCOC(=O)c1cc2c(=O)n3ccccc3nc2n(CCCOC)c1=NC(=O)c1c(-c2c(F)cccc2Cl)noc1C`, the survival was 54% (inactive).
As to `COc1cc(CN(C(=O)COc2ccccc2Cl)c2ccccn2)cc(OC)c1OC`, the survival is 72% (inactive).
As for `COc1cc(Cl)c(C)cc1NS(=O)(=O)c1c(C)nc2sccn2c1=O`, the survival was 64% (active).
For `CC1=C(C(=O)Nc2ccccc2Br)C2(CCC(C)CC2)OC1=O` (stereo unspecified) the value was 83% (inactive); for `COc1ccc2nc(NC(=O)c3nc(S(=O)(=O)Cc4ccc(C)cc4)ncc3Cl)sc2c1`, 82% (inactive); for `CCc1ccccc1NC(=O)C1CCN(c2cnccn2)CC1`, 43% (inactive).
Regarding `Oc1c(C(c2ccccc2)N2CCCC2)sc2nc(-c3ccco3)nn12` (stereo unspecified), the survival is 0% (active).
For `CCCSCCCNC(=O)CN1C(=O)COc2ccc(S(=O)(=O)N3CCC(C)CC3)cc21`, the survival is 90% (inactive).
As to `COc1cc(NC(=O)CSc2nc(-c3ccco3)cc(C(F)(F)F)n2)cc(OC)c1OC`, the survival was 54% (inactive).
The result for `COc1ccc(CCNC(=O)CCc2c(C)nc3c(c(C)nn3-c3ccc(C)cc3)c2C)c(OC)c1` reads 107% (inactive).
For the molecule `CC(C)(C)c1ccc(OCCn2cc(C(=O)c3ccco3)c3ccccc32)cc1`, the survival was 35% (active).
For `CC(C)(C)C(=O)N1CCCC(c2nc3c(nnn3Cc3ccc(C(C)(C)C)cc3)c(=O)[nH]2)C1` (stereo unspecified), the survival was 1% (active).
Turning to `O=C(NCCN1CCCC1)c1ccc(Cl)cc1`, the survival is 98% (inactive).
Consider `COc1ccc(C(CNC(=O)COc2ccc(Cl)c(C)c2)N2CCOCC2)cc1` (stereo unspecified), for which the survival is 63% (inactive).
As for `Cc1cccc(-c2nc(Cn3c(=O)cc(-c4ccccc4)c4c(C)nn(C)c43)c(C)o2)c1`, the survival was -5% (active).
Consider `Cc1ccc(C)c(N2CCN(c3nc4ccc(C(=O)c5ccccc5)cc4n4cnnc34)CC2)c1`, for which the survival was 79% (inactive).
The result for `Cc1ccc(Cl)cc1NC(=O)CCCn1c(=O)c2cccn2c2ccccc21` reads 61% (inactive); that for `Cc1ccc(-c2nc3c(c(SCC(=O)N(C)c4ccccc4)n2)Cc2c(CO)cnc(C)c2O3)cc1`, 64% (inactive); that for `Cc1ccc2nc(NC(=O)CSc3nccn3Cc3ccc(Cl)cc3)sc2c1`, 96% (inactive).
With `Cc1ccc(Cl)cc1NC(=O)CN1C(=O)COc2ccc(S(=O)(=O)N3CCOCC3)cc21`, the survival is 101% (inactive).
Turning to `O=C(Nc1ccc(Cl)cc1C(F)(F)F)c1cc(S(=O)(=O)NCc2ccccc2)ccc1F`, the survival was 130% (inactive).
Consider `O=C(COCc1cc(-c2ccc3c(c2)OCO3)on1)Nc1cc(Cl)ccc1O`, for which the survival was 60% (inactive).
The result for `CCOc1ccc(N(CC(=O)Nc2ccccc2CC)S(=O)(=O)c2c(C)noc2C)cc1` reads 79% (inactive); that for `CC(=O)N1CCCn2c1nc1ccccc12`, 92% (inactive).
Turning to `COc1cc(C(CC(=O)Nc2cc(C)ccn2)N2Cc3ccccc3C2=O)cc(OC)c1OC` (stereo unspecified), the survival was 76% (inactive).
As to `COc1ccc(CNC(=O)CCC2N=C3c4ccccc4N=C(SCc4ccccc4F)N3C2=O)cc1` (stereo unspecified), the survival was 37% (active).
Take `CCOC(=O)Cc1ccc(NC(=O)N(Cc2ccc(OC)cc2)C2CCN(C(C)=O)CC2)cc1`: the survival was 88% (inactive).
For `Cc1ccc2nc(-c3ccc(NC(=O)COc4c(C)ccc(C)c4C)cc3)sc2c1`, the survival is 38% (active).
In the case of `CCOC(=O)c1c(NC(=O)/C=C/c2ccccc2)sc2c1CCCC2`, the survival is 75% (inactive).
For `CCOC(=O)c1c(NC(=O)c2nc(S(C)(=O)=O)ncc2Cl)sc(C(C)=O)c1C`, the survival was 6% (active).
`NC(=O)CSc1nc2c(oc3ccccc32)c(=O)n1-c1ccccc1F`: the survival was 59% (inactive).
Turning to `Cc1ccc(Cl)cc1-n1ncc2c(NC3CCCCC3)ncnc21`, the survival was 54% (inactive).
For `Cc1ccc(Cn2c(=O)n(CCCCC(=O)NCCc3ccc(Cl)cc3)c(=O)c3ccccc32)cc1` the value was 96% (inactive).
Take `COc1ccc(Cl)cc1NC(=O)[C@H]1O[C@@H]2OC(C)(C)O[C@@H]2[C@H]2OC(C)(C)O[C@H]21`: the survival is 83% (inactive).
As for `CC1=C(C(=O)Nc2ccccc2)C(c2ccc(C(=O)O)cc2)n2nc(SCC(=O)c3ccc(C)cc3)nc2N1` (stereo unspecified), the survival was 82% (inactive).
As to `O=C(Cc1ccccc1)Nc1nnc2n1CCS2`, the survival is 71% (inactive).
As for `Cc1ccc(CNC(=O)C2CCN(S(=O)(=O)c3ccc(F)cc3)CC2)cc1`, the survival is 62% (inactive).
On to `O=C(c1ccc2c(=O)n(CCc3ccccc3)c(=O)[nH]c2c1)N1CCN(c2ccc(F)cc2)CC1`, for which the survival is 111% (inactive).
For the molecule `Cc1ccc(Cn2c(CO)cnc2SCC(=O)Nc2ccc(C)c(Cl)c2)cc1`, the survival is -5% (active).
`CC(C)NC(=O)CCn1c(SCc2c(F)cccc2Cl)nc2c(sc3ccccc32)c1=O`: the survival is 67% (inactive).
Take `CC(C)Cn1c(=O)c2ccccc2n2c(CCC(=O)NC(C)c3ccccc3)nnc12` (stereo unspecified): the survival is 87% (inactive).
With `Cc1ccc(S(=O)(=O)Nc2cccc(-c3ccc(N4CCC(C)CC4)nn3)c2)s1`, the survival is -1% (active).
The result for `COc1ccccc1N1CCN(c2ncnc3c2cnn3C)CC1` reads 83% (inactive); that for `CC(=O)c1ccc(NC(=O)c2ccc(-c3ccc(Cl)cc3)o2)cc1`, 92% (inactive).
For `CCOc1ccc(C(=O)Nc2ccc(-c3nc4cc(C(C)C)ccc4o3)cc2)cc1Cl`, the survival is 65% (inactive).
Regarding `CCCCOc1ccc(Cn2c(=O)oc3ccccc32)cc1`, the survival was 127% (inactive).
For `CCCOc1ccc(-c2cc(C(F)(F)F)c(C#N)c(SCCC(=O)O)n2)cc1` the value was 29% (active); for `COc1ccc(Nc2c(-c3ccccn3)nc3ccc(Cl)cn23)cc1`, 93% (inactive).
The result for `O=C(/C=C/c1ccccc1)Nc1nc2n(n1)C(c1ccc(F)cc1)C=C(c1ccccc1)N2` (stereo unspecified) reads 44% (active); that for `CCOC(=O)c1cc(-c2ccccc2)n(CC(=O)NCc2ccc(C)cc2)c1C`, 37% (active).
Regarding `O=C(COCc1cc(-c2cccs2)on1)NCc1ccc(Cl)cc1`, the survival is 64% (inactive).
For the molecule `O=C1COc2cc(S(=O)(=O)CCC(=O)NC3CCCCC3)c(Cl)cc2N1`, the survival was 93% (inactive).
For `Cc1ccc2c(c1)c(=O)c1ccccc1n2CCCC(=O)Nc1ccc(F)cc1F` the value was 49% (active); for `COc1ccc(NC(=O)c2oc3c(c2C)-c2nn(Cc4ccccc4Cl)cc2CC3)cc1OC`, 53% (active).
In the case of `CCOc1nc(Nc2ccc(OC)cc2)nc(N2CCOCC2)n1`, the survival is 70% (active).
As for `COc1cc(OC)cc(N2C(=O)CSC23C(=O)Nc2ccccc23)c1` (stereo unspecified), the survival is 99% (inactive).
In the case of `COc1cc(OC)c(NC(=O)CCCn2nc(C)c3c(C)n(-c4ccccc4)nc3c2=O)cc1Cl`, the survival is 32% (active).
As for `O=C(Nc1nc2nc(-c3ccccc3)cc(=O)n2[nH]1)c1ccc(Cl)cc1`, the survival was 65% (inactive).
Regarding `CC(=O)Nc1nonc1-c1nnc(SCC(=O)Nc2c(C)cccc2C)n1-c1ccccc1`, the survival is 56% (inactive).
For `Nc1nnc(CSCc2ccccc2)s1` the value was 109% (inactive).
In the case of `Clc1cccc(-c2noc3ncnc(NC4CCCCC4)c23)c1`, the survival is 68% (inactive).

For the origin of these results see PubChem BioAssay AID463173 (ICCB-Longwood Screening Facility, Harvard Medical School, 2010).
